# The list is not random: actives were taken first. Their share in the collection is about 2.2%.
# FUS suppressor = FUS proteinopathy suppression in yeast. S. cerevisiae FUS-expressing, growth rescue, OD600, 24 h. Potency, µM (top dose mostly 76.6 µM), hits mostly activators. 390,000 tested, 0.24% active. AID 1347120;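 also: plate controls were DMSO vehicle for no effect and reference control for full effect; nearly all actives have a fitted effect of over 55% in size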
#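 Read-out: OD at 600 nm after 24hr at 30C, reporting rescue of FUS-induced yeast toxicity. Cells at OD 0.005 in galactose (2%) minimal medium; compounds tested in a dilution series; CP55940 titration from 92uM final as control.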
# Mito fusion act = blocks mitochondrial division or promotes mitochondrial fusion; Potency, µM (titrated, usually from 46.1 µM), for the others: top-dose growth rescue (activation), most hits filed as activators; S. cerevisiae fusion-defective mutant growth rescue, CellTiterGlo 48 h; 320,000 tested, 0.23% active; also: % of control where 0% means no effect; nearly all actives have a fitted effect of over 45% in size
#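 Yeast fusion mutant, YPEG (non-fermentable carbon), compound, 48 h at 37C non-permissive; CellTiterGlo added, 10 min RT, luminescence read. Rescued growth = division inhibition.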
# TDP43 rescue = inhibitors of TDP-43 toxicity in yeast | TDP-43 expressing yeast growth rescue, BacTiter-Glo, 24 h | Potency, µM (titrated, usually from 46.1 µM), without a hit: at the top dose growth rescue (activation), actives largely listed as activators | 410,000 tested, 1.8% active | AID 652104; also: % of control where 0% means no effect; nearly all actives have a fitted effect of over 50% in size
#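 Readout is BacTiter-Glo luminescence of cell growth, so inhibitors register as activators. TDP-43-expressing yeast at OD600=0.02 in galactose medium, after raffinose pregrowth to mid-log, were incubated with compound for 24 hr at 30 deg C.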
# aSyn yeast inh = inhibitors of alpha-synuclein toxicity in yeast. 370,000 tested, 0.14% active. Yeast expressing alpha-synuclein, growth rescue, BacTiter-Glo, 24 h. Potency, µM (top dose mostly 46.1 µM), for inactives: top-dose growth rescue (activation), hits mostly activators. AID 652106; also: % of control where 0% means no effect; nearly all actives have a fitted effect of over 65% in size
#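 Galactose-induced alpha-syn yeast (OD600=0.02, raffinose-pregrown) + pinned cpd, 24 hr, 30 deg C; growth by BacTiter-Glo luminescence. Growth restoration scores as activation.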
# Abeta yeast res = restores growth of yeast expressing A-beta42 peptide; yeast expressing A-beta42, growth rescue, OD600, 48 h; response scale: 0% DMSO, 100% iron-clioquinol control; Potency, µM (highest dose often 46.1 µM), hits mostly activators; 410,000 tested, 0.063% active; AID 1347071; also: nearly all actives have a fitted effect of over 55% in size
#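 Yeast growth medium received pinned compounds, then yeast cells expressing toxic A-beta were added; plates incubated at 30 C for 48 hr. Growth read as absorbance at 600 nm, normalized to DMSO and equimolar FeCl3 plus clioquinol controls.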
# Active calls of the source: *; i = inactive; ? = inconclusive; nt = not tested or not shown; ! = not confirmed by another sample; [ ] = another dose, or the depositor's remark. Calls follow the shape of the dose curve; as a rule, active = well fitted curve in the direction sought with a large enough effect; inconclusive = small, poorly fitted or top-dose-only effect, or another doubt; inactive = no such curve, though single readings can be large; an effect the other way counts as inactive or inconclusive. Potency is read from the fitted curve at half-maximal effect.
SMILES,FUS suppressor,Mito fusion act,TDP43 rescue,aSyn yeast inh,Abeta yeast res
CC(C)C[C@H]1COc2cc(F)ccc2S(=O)(=O)N1C,i,nt,nt,nt,nt
CCCC(=O)Oc1c(Sc2ccc(C)cc2)c(C)nn1-c1ccccc1,i,nt,11µM*,nt,i
Cc1c(C(=O)NCc2ccc(Cl)cc2)oc2ccc3c(c12)C(=O)CC(C)(C)O3,i,nt,15%,nt,i
O=C(CCNS(=O)(=O)c1ccc(Br)cc1)NC1CCCCC1,?,6%,0%[0.397 µM],6%,i
O=C(CN1C(=O)CC(c2ccco2)Sc2ccccc21)Nc1ccc(Br)cc1 (stereo not drawn),i,nt,4%,8%,i
CCCCCc1cc(O)c2c(C)cc(=O)oc2c1,i,14%,3.2µM*,-9%,i
COc1ccc(C(O)c2nc(-c3ccc(Cl)cc3)cs2)cc1 (stereo not drawn),i,nt,?,11µM*,?
COc1ccccc1C(=O)Nc1ccc(Br)c2cccnc12,i,2%,14%,8%,i
Cc1ccc(O)c(-c2cc3ccccc3[nH]2)c1,i,16%,3.2µM*,-5%,i
Fc1cccc(Cl)c1C1SCc2nc3ccccc3n21 (stereo not drawn),i,nt,13µM*,6%,i
N#CC(C#N)=C1C(=O)N(CCN2CCCCC2)c2ccccc21,22µM*,3%,-22%,13%,i
Cn1c(COc2cccc3ccccc23)nnc1SCC(=O)OC1CCCCC1,?,9%,25µM*,?,i
CCn1c2ccccc2c2nnc(SCC(N)=O)nc21,i,4%,-12%,-5%,i
CN(C(=S)Oc1ccc(C(=O)Nc2ccccc2)cc1)c1ccccc1,nt,?,13µM*,0%,i
C#CCOCCOCCOCCNc1nc(N2CCN(C(=O)[C@H](CCCCN)n3cc([C@@H](N)CC(C)C)nn3)CC2)nc(N2CCN(C(=O)[C@H](Cc3cc4ccccc4[nH]3)n3cc([C@@H](N)CC(C)C)nn3)CC2)n1,i,nt,nt,nt,nt
Cc1ccc2c(c1)NC(=O)C(CC(=O)Nc1ccccc1Cl)O2 (stereo not drawn),i,nt,27%,nt,i
CCCNC(=O)C1=C(C)C(=O)OC12CCC(C)CC2 (stereo not drawn),i,-8%,16%,-2%,i
CC(=O)Nc1c(C)nn(-c2ccccc2)c1N1CCC(C(=O)NCc2ccc(Cl)cc2)CC1,i,nt,28%,nt,i
Cc1nn(C(=O)c2ccccc2)c(C)c1Sc1ccc(Cl)cc1,?,nt,35µM*,nt,i
CC[N+](CC)(CC)c1ccc(/C=C/c2ccc3ccccc3n2)cc1,nt,nt,nt,-67%,nt
COc1ccc(CN2C(=O)c3cccnc3C2Nc2ccc(OC)c(Cl)c2)cc1 (stereo not drawn),32µM*,8%,-7%,1%,i
O=C(Nc1ccccc1F)c1ccc(Cn2cc(Cl)cn2)cc1,i,16%,-8%,-1%,i
NC(=O)CNC(=O)C1CCCc2c1[nH]c1ccc(Cl)cc21 (stereo not drawn),i,-1%,-4%,0%,i
COc1ccc(CC(=O)O/N=C(\N)c2ccccn2)cc1,i,-8%,-5%,-7%,i
COc1cc(C=C(C#N)c2ccc([N+](=O)[O-])cc2)ccc1O,i,nt,4µM*,-15%,i
SMILES,FUS suppressor,Mito fusion act,TDP43 rescue,aSyn yeast inh,Abeta yeast res
O=C(Nc1ccccc1N1CCCCC1)c1ccc([N+](=O)[O-])o1,i,5.6µM*,16%,-9%,i
Cc1cccc(C)c1NC(=O)c1ccc(-c2cc(F)ccc2F)o1,i,nt,11µM*,-1%,i
Cc1cc(-c2nnc(SCC(=O)Nc3cccc4ccccc34)n2N)n[nH]1,i,nt,nt,nt,nt
C=CCN(CC#Cc1ccccc1)CC=C,i,nt,nt,nt,nt
CSc1nc(N)n2nc(C(C)(C)C)cc2n1,i,0%,18µM*,-15%,i
Cc1ccc2c(c1)N(C(=O)CCC(=O)NCCCN(C)Cc1ccccc1)CCO2,i,0%,4%,-1%,i
Cc1ccc(NC(=O)CCn2nc(C)cc2C)cc1,i,-1%,5%,0%,i
COCc1cc(C)nc2sc(C(=O)N3CCN(c4ccccc4)CC3)c(N)c12,i,6%,20µM*,2%,i
CC1(C(=O)Nc2ccc3c(c2)OCCO3)CCN1C(=O)C1(c2ccc(Cl)cc2)CCC1 (stereo not drawn),?,nt,13%,13%,i
CC1CCCN(CCCNS(=O)(=O)c2cc3c(cc2Br)CCN3C(=O)C2CC2)C1 (stereo not drawn),i,nt,nt,nt,nt
CC(C)Sc1cc(N2CCCC2)nc(-c2ccccc2Cl)n1,i,10%,14µM*,12%,i
CC(=NCc1cccc(Cl)c1)c1nc(-c2ccco2)oc1O,i,nt,11µM*,-2%,i
Cc1ccc(OCc2nc3ccccc3n2C(C)C(=O)Nc2c(C)cccc2C)cc1 (stereo not drawn),i,nt,25µM*,14%,i
COC(=O)c1cn(CCOc2ccccc2F)c2ccccc12,i,29%,11µM*,9%,?
CCN(CC)c1nc(NN)nc(Nc2ccc(C)c(Cl)c2)n1,i,nt,13µM*,-9%,?
COc1ccc(/C=C2/C(=O)ON=C2C)cc1Br,i,11%,-44%,-13%,i
Cc1ccc(-c2nc3cccnc3s2)cc1NS(=O)(=O)c1ccc2c(c1)OCCO2,i,?,12%,-2%,i
CCOC(=O)[C@]12CCCC3=C1N(CCC3)C(=O)[C@@H](CC(=O)NCc1ccc(OC)c(OC)c1)C2,i,nt,nt,nt,nt
CCc1cccc(NC(=O)c2ccc3c(c2)c(C)c(C)n3Cc2ccc(F)cc2)c1,i,nt,?,nt,i
COc1cccc(-c2nc(SCC(=O)Nc3ccc4c(c3)OCCO4)c(-c3ccc(C)cc3)[nH]2)c1,?,nt,20µM*,nt,i
Cc1ccc(CONS(=O)(=O)c2cc(C)ccc2C)cc1,i,?,32µM*,-57%,i
CC(=O)N1CCCN(C(=O)C2CCN(c3ncnc4c3sc3cccc(F)c34)CC2)CC1,i,nt,nt,nt,nt
CC(C)Oc1ccc2c(=O)c(-c3ccccc3)coc2c1,i,25µM*!,?,12%,i
CC(C)(Oc1ccc(Cl)cc1)C(=O)NNC(=O)c1ccc(Br)o1,i,6%,14µM*,2%,i
COc1ccc(Nc2nc(-c3cccc(OC)c3O)nc3ccccc23)cc1,?,18%,18µM*,3%,i
CCC[C@H]1[C@@H](NC(=O)c2ccc(Cl)c(C(F)(F)F)c2)CC[C@@]23CCCN2C(=O)CCC[C@@H]13,i,nt,nt,nt,nt

# Screens deposited in PubChem BioAssay by National Center for Advancing Translational Sciences (NCATS).
